Compound activity from PubChem.
D1 antag: Antagonist of Human D 1 Dopamine Receptor: qHTS; AID 504652, 2011; HEK293 TREx D1 cells, calcium flux, dopamine EC80; hits give low values; activity change, negative = inhibition, % at 10 µM; 360,000 tested, 3.2% active; in the data active = activity change below about -30%
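Tetracycline-induced HEK293 Trex D1 cells, force-coupled to calcium, dye-loaded; compounds added and read 180 s, then EC80 dopamine added and calcium flux tracked kinetically another 180 s.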
USP2a inh: qHTS Assay for Inhibitors of Ubiquitin-specific Protease USP2a Using CHOP2 as the Reporter. 330,000 tested, 0.01% active. Potency, µM (doses to about 38.3 µM), actives largely listed as inhibitors. Ubiquitin carboxyl-terminal hydrolase 2 (Homo sapiens), O75604. USP2 core, Ub-CHOP2 coupled fluorogenic reporter, 485/531. AID 463254, 2010
Target sequence (O75604 whole entry, looked up): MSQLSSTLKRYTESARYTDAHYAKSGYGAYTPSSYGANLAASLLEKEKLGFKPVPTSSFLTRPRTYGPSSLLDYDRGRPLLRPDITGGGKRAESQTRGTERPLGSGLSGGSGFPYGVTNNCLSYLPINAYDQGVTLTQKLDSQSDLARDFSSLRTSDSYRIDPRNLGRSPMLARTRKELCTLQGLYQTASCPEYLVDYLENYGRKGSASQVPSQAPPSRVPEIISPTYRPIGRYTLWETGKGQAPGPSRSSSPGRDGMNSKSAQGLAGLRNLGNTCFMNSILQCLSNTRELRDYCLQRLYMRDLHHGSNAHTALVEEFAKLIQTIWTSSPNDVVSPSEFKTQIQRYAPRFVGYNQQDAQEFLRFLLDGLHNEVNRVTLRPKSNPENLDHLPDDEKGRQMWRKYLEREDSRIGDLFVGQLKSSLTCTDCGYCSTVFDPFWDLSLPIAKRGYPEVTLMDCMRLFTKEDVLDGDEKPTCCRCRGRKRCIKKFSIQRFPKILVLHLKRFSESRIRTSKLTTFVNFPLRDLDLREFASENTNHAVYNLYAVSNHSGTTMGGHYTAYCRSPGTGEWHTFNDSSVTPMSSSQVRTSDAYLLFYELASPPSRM
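Deubiquitinase activity read as fluorescence (485/531 nm) after Ub-CHOP2 cleavage activates the enterokinase reporter on its substrate; USP2 core 10nM, Ub-CHOP2 and substrate 25nM each, 30min compound preincubation then 60min RT; data normalized to NEM, curves fitted.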
D1 potentiator: Potentiators of Human D1 Dopamine Receptor: qHTS; HEK293 TREx D1 cells, calcium flux, dopamine EC20 potentiation; potentiation, % at 10 µM; 360,000 tested, 0.036% active; in the data active = potentiation above about 30%
Eya2 phos inh: qHTS Assay for Inhibitors of the Phosphatase Activity of Eya2 | 330,000 tested, 0.006% active | recombinant Eya2, OMFP fluorescence dephosphorylation (OMFP is methylfluorescein phosphate) | Protein phosphatase EYA2 (Homo sapiens), O00167 | Potency, µM (highest dose often 76.9 µM), actives largely listed as inhibitors | AID 488837, 2010
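Eya2 (0.2 uM) preincubated 10 min at ambient with compound, then OMFP substrate added at 50 uM; 10 min reaction in 50 mM HEPES pH 7.5, 50 mM NaCl, 5 uM MgCl2, 0.05% BSA, 1 mM DTT. Fluorescence read at Ex 485/Em 525 nm.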
GALK inhibitor: qHTS Assay for Inhibitors of Human Galactokinase (GALK); P51570; Purified GALK, Kinase-Glo residual ATP luminescence; Potency, µM (series often up to 57.5 µM), actives largely listed as inhibitors; 270,000 tested, 0.007% active; AID 1868, 2009
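The enzyme phosphorylates galactose (100 uM) using ATP (35 uM); inhibition is detected as higher residual ATP, quantified by bioluminescence after 1 h reaction at room temperature, pH 8.0.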
D1 agonist: Allosteric Agonists of the Human D1 Dopamine Receptor: qHTS. activation, % at 2 µM. HEK293 T-REx D1 cells, calcium flux, agonist mode. 360,000 tested, 1% active; in the data active = activation above about 30%
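Tetracycline-induced HEK293 TREx D1 cells, force-coupled to calcium signalling, were dye-loaded with a no-wash calcium kit. Compound was pin-added after a 10 s baseline. Fluorescence was read kinetically at 1 cycle/s for 180 s, with calcium rises flagged as agonism.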
Each line names hits and unclear results; the compound was inactive in the other large screens. Compounds with a hit are over-represented: about 3.9% of the library has one in this group of screens. Unless noted, calls come from the whole dose curve; as a rule, active = well fitted inhibition curve with a large enough effect; inconclusive = small, poorly fitted or top-dose-only effect, or effect the other way; inactive = flat fitted curve, though single readings scatter.

N#C/C(=C/c1ccc(C(=O)O)cc1)C(=O)NCc1ccccc1	none
COc1ccc(N(CC(=O)NC2CCCCC2)C(=O)c2ccc(C)s2)c(OC)c1	D1 antag -35 (no result: D1 potentiator)
CC(=O)N1c2ccccc2C2(C)C(C1(C)C)C2(Cl)Cl (configuration not stated)	D1 agonist 207.1
Cc1ccc(C(=O)Nc2ccc(S(=O)(=O)N3CCN(C)CC3)cc2)cc1	none
COC(=O)c1ccc(NC(=O)C(=O)NCCc2csc3nc(-c4ccccc4F)nn23)cc1	none (no result: USP2a inh, Eya2 phos inh, GALK inhibitor)
CCOc1c(Cl)cc(CNc2ccc(S(N)(=O)=O)cc2)cc1OC	D1 antag -41.4
CC1Cc2ccccc2N1S(=O)(=O)c1cccc(C(=O)NCc2ccccn2)c1 (configuration not stated)	none (no result: GALK inhibitor)
CCc1cccc(C)c1NC(=O)COC(=O)C1CC(=O)N(CCc2ccc(OC)c(OC)c2)C1 (configuration not stated)	none (no result: GALK inhibitor)
Cc1ccc(O)c(/C=N/NC(=O)CN2CCCC2)c1	none
Cc1csc2nc(CCNS(=O)(=O)c3ccccc3)cn12	none (no result: USP2a inh, Eya2 phos inh, GALK inhibitor)
OCCN1CCN(CC(O)COc2ccc(Cl)cc2)CC1 (configuration not stated)	none
CCOc1cccc(CC(=O)N2CCc3c([nH]c4ccccc34)C2c2ccc(Cl)cc2)c1OCC (configuration not stated)	D1 antag -86 (no result: USP2a inh, Eya2 phos inh, GALK inhibitor)
COc1ccc(CNC(=O)CCCN2C(=O)CSc3c2c(C)nn3-c2ccccc2)c(OC)c1	none (no result: USP2a inh, Eya2 phos inh, GALK inhibitor)
S=C(NNc1cccc(Cl)c1)NC1CCCCC1	none
COc1ccc(NC(=O)CN(c2ccc(C)cc2)S(=O)(=O)c2cccc3nonc23)cc1OC	none (no result: USP2a inh, Eya2 phos inh, GALK inhibitor)
CCN(CC)CCCNC(=O)c1ccc(-c2nc(CN3CCc4ccccc43)c(C)o2)cc1	none (no result: USP2a inh, Eya2 phos inh, GALK inhibitor)
O=C(Nc1nnc(SCc2ccccc2F)s1)c1ccco1	D1 antag -82
COc1ccc(OC)c(-c2cc(C(=O)NCc3ccco3)no2)c1	D1 antag -34
O=C(/C=C/c1ccccc1)NC(NC(=S)Nc1cc(Cl)ccc1Cl)C(Cl)(Cl)Cl (configuration not stated)	D1 antag -37
COC(=O)c1ccc(NS(=O)(=O)c2ccc3[nH]c(=O)oc3c2)cc1	D1 antag -30
O=C(NNC(=O)C1CCN(Cc2ccccc2)CC1)c1cccc(Cl)c1	D1 antag -62
CN(C)c1ccc(/C=C/c2cc[n+]([O-])cc2)cc1	D1 agonist 73
COc1cc(/C=C/C(=O)NC(=O)c2ccccc2O)ccc1O	none
COc1ccc(S(=O)(=O)NCC2CCCN(Cc3ccccc3C)C2)cc1 (configuration not stated)	D1 antag -30.4
CN1CCN(S(=O)(=O)c2ccc(NC(=O)c3csc4ccccc34)cc2)CC1	D1 antag -45
FC(F)Sc1ccc(NC(=S)N2CCN(c3ccccn3)CC2)cc1	D1 antag -34
COc1ccc(-c2ccc(CNCCCSc3nnnn3C)o2)cc1Cl	D1 agonist 37 (no result: USP2a inh, Eya2 phos inh, GALK inhibitor)
CC(C)CNS(=O)(=O)c1ccc(N2CCCCS2(=O)=O)cc1	D1 antag -44 (no result: USP2a inh, Eya2 phos inh, GALK inhibitor)
O=C(c1ccc(CS(=O)(=O)c2ccc(Br)cc2)o1)N1CCCCCC1	D1 agonist 33.4 (no result: D1 potentiator)
COc1ccccc1S(=O)(=O)Cc1ccc(C(=O)NCc2ccc(C)cc2)o1	none
O=C(NCCc1ccc(Cl)cc1)c1ccc(CS(=O)Cc2cccc(Cl)c2)o1 (configuration not stated)	none (no result: USP2a inh, Eya2 phos inh, GALK inhibitor)
COc1cccc(NC(=O)Cn2c(=O)n(-c3ccc(C)cc3)c(=O)c3ccc(C(=O)NCc4ccco4)cc32)c1	none (no result: USP2a inh, Eya2 phos inh, GALK inhibitor)
CCc1ccc2occ(CC(=O)Nc3ccc(C)c(C)c3)c2c1	none (no result: USP2a inh, Eya2 phos inh, GALK inhibitor)
CCOc1ccc2nc(N3CCN(C(=O)CS(=O)(=O)c4ccc(F)cc4)CC3)sc2c1	none (no result: D1 antag, USP2a inh, Eya2 phos inh, GALK inhibitor)
Cc1cc(C)c(NC(=O)Cn2c([N+](=O)[O-])cnc2C)c(C)c1	D1 antag -45.5
CCN(CC)c1ccc2cc(S(=O)(=O)c3ccc(C)cc3)c(=O)oc2c1	D1 agonist 120
COc1cc(C)ccc1OCCOCCOc1ccc([N+](=O)[O-])cc1	D1 agonist 31
CCOc1ccc(NC(=O)CS(=O)(=O)Cc2nc(-c3ccc(C)cc3)oc2C)cc1	none (no result: USP2a inh, Eya2 phos inh, GALK inhibitor)
CCCn1c(=O)c2sccc2n2c(CCCC(=O)NC3CCCCC3)nnc12	none (no result: USP2a inh, Eya2 phos inh, GALK inhibitor)
Cc1ccc(NC(=O)Cn2c(=O)n(Cc3ccccc3)c(=O)c3c(C)c(C(=O)N(C)C)sc32)c(C)c1	none (no result: USP2a inh, Eya2 phos inh, GALK inhibitor)
Cc1cccc(C2CC(=O)Nc3cc4c(cc32)OCO4)c1 (configuration not stated)	none (no result: USP2a inh, Eya2 phos inh, GALK inhibitor)
Nc1ccc(-c2nc3ncccc3o2)cc1	D1 antag -34
COc1ccc(-c2noc(N3CCC(C(=O)NCc4ccc(Cl)cc4)CC3)n2)cc1	none (no result: GALK inhibitor)
CCOC(=O)c1ccc(NC(=O)CSc2nnc(-c3ccncc3)n2-c2ccccc2)cc1	none (no result: USP2a inh, Eya2 phos inh, GALK inhibitor)
Cc1ccc(C(=O)NCCCNC(=O)COc2ccc(Cl)c(C)c2)cn1	D1 antag -40 (no result: GALK inhibitor)
COc1ccc2c(c1)CCc1c(C(=O)Nc3c(C)nn(Cc4ccc(Cl)cc4)c3C)noc1-2	none (no result: USP2a inh, Eya2 phos inh, GALK inhibitor)
CN(c1ccc(C(=O)Nc2ccccc2C(=O)N2CCCC2)cc1)S(C)(=O)=O	D1 antag -31 (no result: USP2a inh, Eya2 phos inh)
Cc1cc(C)c2c(CC(=O)Nc3ccc(F)cc3)coc2c1	none (no result: USP2a inh, Eya2 phos inh, GALK inhibitor)
CC(C)CCNC(=O)CSc1nc2ccccc2nc1Cc1ccccc1	none (no result: USP2a inh, Eya2 phos inh, GALK inhibitor)
Cc1ccc(C2CCN(C(=O)Nc3ccc(Cl)c(Cl)c3)C2)cc1 (configuration not stated)	D1 antag -45.0 (no result: USP2a inh, Eya2 phos inh, GALK inhibitor)
COc1cc2c(cc1OC)C(c1ccc(F)cc1)N(c1cccc(C#N)c1)C(=O)C2 (configuration not stated)	none (no result: USP2a inh, Eya2 phos inh, GALK inhibitor)
Cc1cc2c(n1-c1ccc(C(=O)NCc3ccccc3Cl)cc1)CCCC2	none (no result: USP2a inh, Eya2 phos inh, GALK inhibitor)
